The target of test [1] is mouse Cholecystokinin, CCK1 Receptor (CCKA), Cckar (gene 12425) (UniProt O08786). Kind of test: NVS_GPCR_mCCKAPeripheral: NovaScreen (NVS) G Protein-Coupled Receptor Assay for mouse Cholecystokinin, CCK1 Receptor (CCKA) (AID 2283285). In short, it runs like this:
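Chemicals were first screened in duplicate at 25 uM, with those meeting threshold (e.g., 30% inhibition) retested in singleton concentration series to 50 uM maximum. Binding of radioligand to mouse pancreatic membranes was read after 2 h by filtration and scintillation counting.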

Test [2] has as its system 5-hydroxytryptamine receptor 2C (pig). Kind of test: NVS_GPCR_p5HT2C: NovaScreen (NVS) G Protein-Coupled Receptor Assay for pig Serotonin, 5-Hydroxytryptamine Receptor 2C (5HT2C) (AID 2283288). In short, it runs like this:
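Radioligand displacement on membranes from pig choroid plexus, detected by filter scintillation counting after 1 h. Tested first at a single 25 uM in duplicate, then in concentration-response for actives; DMSO served as baseline.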

The target in test [3] is human Opioid Receptor Mu (Opiate Mu), OPRM1 (gene 4988) (UniProt P35372). Kind of test: NVS_GPCR_hOpiate_mu: NovaScreen (NVS) G Protein-Coupled Receptor Assay for human Opioid Receptor Mu (Opiate Mu) (AID 2283290).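 Also: hits lower bound tracer signal versus DMSO meaning displacement of the ligand.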 In a few lines: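 Primary screen in duplicate at 25 uM, with actives followed in concentration series. CHO-derived receptor membranes, cell-free; bound radioligand read by scintillation counting after filtration at 2.5 h, decrease scored against DMSO.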
human Opioid Receptor Mu (Opiate Mu), OPRM1 (gene 4988), sequence (P35372 whole entry, looked up): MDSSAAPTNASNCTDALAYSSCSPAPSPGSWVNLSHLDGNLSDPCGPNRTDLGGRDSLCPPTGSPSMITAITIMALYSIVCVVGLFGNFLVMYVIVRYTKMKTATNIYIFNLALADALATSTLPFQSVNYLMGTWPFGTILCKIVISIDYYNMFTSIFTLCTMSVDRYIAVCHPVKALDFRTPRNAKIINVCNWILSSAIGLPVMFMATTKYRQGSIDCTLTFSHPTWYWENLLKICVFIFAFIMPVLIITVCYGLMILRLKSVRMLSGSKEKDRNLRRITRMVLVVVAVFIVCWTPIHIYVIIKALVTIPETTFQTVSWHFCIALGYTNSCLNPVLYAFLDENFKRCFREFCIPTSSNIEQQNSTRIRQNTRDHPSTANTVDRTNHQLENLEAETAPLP

Test [4] addresses guinea pig Serotonin, 5-Hydroxytryptamine Receptor 4 (5HT4), HTR4 (gene 100135548) (UniProt O70528). Kind of test: NVS_GPCR_g5HT4: NovaScreen (NVS) G Protein-Coupled Receptor Assay for guinea pig Serotonin, 5-Hydroxytryptamine Receptor 4 (5HT4) (AID 2283294). In a few lines:
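Compounds first screened in duplicate at 25 uM, actives followed up in concentration series. Binding measured as displacement of specific radioligand from guinea pig striatal membranes, 1 h, filter-based scintillation read-out versus DMSO baseline.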

The target in test [5] is rat Adrenergic, Alpha 1A Receptor (Adra1A), Adra1a (gene 29412) (UniProt P43140). Kind of test: NVS_GPCR_rAdra1A: NovaScreen (NVS) G Protein-Coupled Receptor Assay for rat Adrenergic, Alpha 1A Receptor (Adra1A) (AID 2283296). In a few lines:
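Filter radiodetection after 1 h competitive binding on CEC-pretreated rat cortical membranes. Duplicate single-point screening at 25 uM; active chemicals retested across concentration series.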

Test [6] relates to rat Adrenergic, Alpha 1B Receptor (Adra1B), gene 24173. Kind of test: NVS_GPCR_rAdra1B: NovaScreen (NVS) G Protein-Coupled Receptor Assay for rat Adrenergic, Alpha 1B Receptor (Adra1B) (AID 2283297). In short, it runs like this:
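Filter-binding radioligand competition on membranes from rat liver, read after 1 h by scintillation counting. Single-concentration duplicate screen at 25 uM, followed by concentration-response on actives, normalised to DMSO.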

Test [7] concerns the target rat Adrenergic Receptor, Alpha 2 (Adra2), Non-selective Binding, Adra2a (gene 25083) (UniProt P22909). Kind of test: NVS_GPCR_rAdra2_NonSelective: NovaScreen (NVS) G Protein-Coupled Receptor Assay for rat Adrenergic Receptor, Alpha 2 (Adra2), Non-selective Binding (AID 2283299). In short, it runs like this: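 Filter-based scintillation counting of radioligand binding to rat cortical membrane receptors, measured 1.25 hours post-dosing; loss of signal versus DMSO indicates displacement. Initial single-concentration duplicate at 25 uM, then concentration series.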

Test [8] deals with rat Histamine Receptor (H3), Hrh3 (gene 85268) (UniProt Q9QYN8). Kind of test: NVS_GPCR_rH3: NovaScreen (NVS) G Protein-Coupled Receptor Assay for rat Histamine Receptor (H3) (AID 2283303). In short, it runs like this:
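Filter-binding radioligand competition on rat forebrain membranes, 1 h incubation; compounds screened at 25 µM in duplicate and followed in concentration series to 50 µM, loss of bound signal vs DMSO.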

The target in test [9] is Adra2b (gene 24174) (UniProt P19328). Kind of test: NVS_GPCR_rmAdra2B: NovaScreen (NVS) G Protein-Coupled Receptor Assay for hybird cells Adrenergic, Alpha 2B Receptor (Adra2B) (AID 2283306). In a few lines: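 Compounds screened first at 25 uM in duplicate, with actives followed up in concentration-response; specific radioligand displacement from hybrid neuroglioma/blastoma cell membrane preparations measured by filter scintillation counting after 1 h, normalized to DMSO.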
Adra2b (gene 24174), sequence (P19328 whole entry, looked up): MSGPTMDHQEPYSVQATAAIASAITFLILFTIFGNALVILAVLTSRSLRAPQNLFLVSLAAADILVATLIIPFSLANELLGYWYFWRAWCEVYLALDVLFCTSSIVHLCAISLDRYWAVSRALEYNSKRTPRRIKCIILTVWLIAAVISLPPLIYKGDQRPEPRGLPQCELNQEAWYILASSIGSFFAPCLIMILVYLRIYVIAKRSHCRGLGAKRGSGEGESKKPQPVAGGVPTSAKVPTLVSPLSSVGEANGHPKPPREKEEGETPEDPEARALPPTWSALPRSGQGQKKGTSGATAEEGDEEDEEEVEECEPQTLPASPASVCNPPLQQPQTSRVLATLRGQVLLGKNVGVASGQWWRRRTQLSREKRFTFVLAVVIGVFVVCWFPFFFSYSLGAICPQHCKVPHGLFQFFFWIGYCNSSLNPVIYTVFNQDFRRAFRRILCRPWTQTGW

Test [10] has as its target rat Opioid Receptor, Non-selective Sodium (Na+) Binding, Oprm1 (gene 25601) (UniProt P33535). Kind of test: NVS_GPCR_rOpiate_NonSelectiveNa: NovaScreen (NVS) G Protein-Coupled Receptor Assay for rat Opioid Receptor, Non-selective Sodium (Na+) Binding (AID 2283311). In short, it runs like this: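 Filtration radioligand binding on rat forebrain membrane preparations, read 1.5 h after dosing. Single-concentration 25 µM primary screen in duplicate, followed by singleton concentration series to 50 µM max for actives; DMSO baseline.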

Test [11] deals with rat Somatostatin Receptor (SST), Sstr1 (gene 25033) (UniProt P28646). Kind of test: NVS_GPCR_rSST: NovaScreen (NVS) G Protein-Coupled Receptor Assay for rat Somatostatin Receptor (SST) (AID 2283314). In a few lines: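 Single-concentration duplicate screen (25 uM), then concentration-response up to 50 uM for chemicals passing a threshold such as 30% inhibition. Membranes came from rat forebrain. Binding was measured 1 h post-dose by filter radiodetection and scintillation, relative to DMSO.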

Test [12] deals with rat Neurokinin-3 Receptor (NK3), Tacr3 (gene 24808) (UniProt P16177). Kind of test: NVS_GPCR_rNK3: NovaScreen (NVS) G Protein-Coupled Receptor Assay for rat Neurokinin-3 Receptor (NK3) (AID 2283310). In a few lines:
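Filter-based radioligand displacement on rat cortex membrane preparations, read by scintillation 2 h post-dose. Chemicals first tested in duplicate at 25 uM; actives followed up in concentration series with a 50 uM maximum.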

The target in test [13] is rat Gamma-Aminobutyric Acid Type B Receptor (GABBR), Gabbr1 (gene 81657) (UniProt Q9Z0U4). Kind of test: NVS_GPCR_rGABBR: NovaScreen (NVS) G Protein-Coupled Receptor Assay for rat Gamma-Aminobutyric Acid Type B Receptor (GABBR) (AID 2283301). In short, it runs like this:
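Rat cortical membrane preparation, competitive radioligand binding for 1 h with filtration and scintillation readout. Actives from duplicate single-point 25 uM screening proceeded to concentration series with 50 uM top concentration.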

The target in test [14] is rat Adrenergic Receptor, Beta (Adrb), Non-selective Binding, Adrb1 (gene 24925) (UniProt P18090). Kind of test: NVS_GPCR_rAdrb_NonSelective: NovaScreen (NVS) G Protein-Coupled Receptor Assay for rat Adrenergic Receptor, Beta (Adrb), Non-selective Binding (AID 2283298). In a few lines:
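Rat cortical membranes incubated 1 h with beta-adrenergic radioligand and test chemical; bound ligand measured by filtration and scintillation counting. Screen at 25 uM duplicate, then concentration series with 50 uM maximum; loss of signal versus DMSO.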

The target of test [15] is rat Serotonin, 5-Hydroxytryptamine Receptor (5HT), Non-Selective Binding, Htr1a (gene 24473) (UniProt P19327). Kind of test: NVS_GPCR_r5HT_NonSelective: NovaScreen (NVS) G Protein-Coupled Receptor Assay for rat Serotonin, 5-Hydroxytryptamine Receptor (5HT), Non-Selective Binding (AID 2283295). In a few lines: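 Rat cortex membrane preparation incubated 1 h with radioligand and test chemical; bound radioactivity counted after filtration. Screening began in duplicate at 25 uM with concentration-series follow-up; fitting relative to DMSO.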
rat Serotonin, 5-Hydroxytryptamine Receptor (5HT), Non-Selective Binding, Htr1a (gene 24473), sequence (P19327 whole entry, looked up): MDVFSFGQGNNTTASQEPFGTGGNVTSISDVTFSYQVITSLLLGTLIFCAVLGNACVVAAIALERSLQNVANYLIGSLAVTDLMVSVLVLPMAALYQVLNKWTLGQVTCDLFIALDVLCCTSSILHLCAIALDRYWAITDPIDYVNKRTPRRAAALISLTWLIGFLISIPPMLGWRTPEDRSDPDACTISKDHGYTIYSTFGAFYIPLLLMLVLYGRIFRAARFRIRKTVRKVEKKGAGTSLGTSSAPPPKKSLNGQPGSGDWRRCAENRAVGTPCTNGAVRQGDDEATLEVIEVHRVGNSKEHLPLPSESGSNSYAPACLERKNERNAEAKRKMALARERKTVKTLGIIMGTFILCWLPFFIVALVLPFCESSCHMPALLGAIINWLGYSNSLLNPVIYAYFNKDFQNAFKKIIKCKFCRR

The target of test [16] is guinea pig Bradykinin Receptor B2 (BK2), BDKRB2 (gene 100135486) (UniProt O70526). Kind of test: NVS_GPCR_gBK2: NovaScreen (NVS) G Protein-Coupled Receptor Assay for guinea pig Bradykinin Receptor B2 (BK2) (AID 2283292). In a few lines: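 Guinea pig ileum membrane preparation incubated 1 h with radioligand and test chemical; bound counts measured after filtration. Primary duplicate screening at 25 uM, then singleton concentration series with a 50 uM top dose; DMSO as baseline.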

Results filed as inconclusive are left out. Active and inactive are the calls of the source. The calls were made as follows: active = hit-call score of the fitted dose curve at least 0.9, where 1 is the maximum; inconclusive = response in the unintended direction; inactive = score below 0.9.

22 compounds from PubChem BioAssay (EPA / NIEHS) can be followed below.

rat Histamine Receptor (H3), Hrh3 (gene 85268), sequence (Q9QYN8 whole entry, looked up): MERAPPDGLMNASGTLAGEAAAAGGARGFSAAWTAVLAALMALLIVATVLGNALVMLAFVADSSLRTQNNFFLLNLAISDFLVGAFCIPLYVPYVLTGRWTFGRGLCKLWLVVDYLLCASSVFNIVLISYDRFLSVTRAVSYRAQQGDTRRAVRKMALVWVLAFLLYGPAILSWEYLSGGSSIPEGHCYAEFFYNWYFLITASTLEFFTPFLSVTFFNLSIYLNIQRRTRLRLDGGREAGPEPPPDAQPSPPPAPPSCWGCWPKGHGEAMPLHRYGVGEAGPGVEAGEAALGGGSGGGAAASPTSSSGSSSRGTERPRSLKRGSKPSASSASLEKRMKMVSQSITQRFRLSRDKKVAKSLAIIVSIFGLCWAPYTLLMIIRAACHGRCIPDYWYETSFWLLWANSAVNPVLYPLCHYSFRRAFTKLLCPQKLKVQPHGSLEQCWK
rat Adrenergic, Alpha 1A Receptor (Adra1A), Adra1a (gene 29412), sequence (P43140 whole entry, looked up): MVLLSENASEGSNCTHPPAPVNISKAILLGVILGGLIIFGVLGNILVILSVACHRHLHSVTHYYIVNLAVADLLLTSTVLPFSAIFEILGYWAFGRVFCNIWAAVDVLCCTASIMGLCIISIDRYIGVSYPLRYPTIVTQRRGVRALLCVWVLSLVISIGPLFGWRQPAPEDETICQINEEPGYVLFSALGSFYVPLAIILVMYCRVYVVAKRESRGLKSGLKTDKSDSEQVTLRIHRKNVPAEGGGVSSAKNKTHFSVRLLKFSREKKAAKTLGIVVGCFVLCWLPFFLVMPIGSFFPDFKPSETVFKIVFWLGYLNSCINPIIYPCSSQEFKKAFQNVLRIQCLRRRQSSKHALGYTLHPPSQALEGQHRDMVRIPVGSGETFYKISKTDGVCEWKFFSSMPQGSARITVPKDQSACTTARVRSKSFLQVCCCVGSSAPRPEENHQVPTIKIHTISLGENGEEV
guinea pig Serotonin, 5-Hydroxytryptamine Receptor 4 (5HT4), HTR4 (gene 100135548), sequence (O70528 whole entry, looked up): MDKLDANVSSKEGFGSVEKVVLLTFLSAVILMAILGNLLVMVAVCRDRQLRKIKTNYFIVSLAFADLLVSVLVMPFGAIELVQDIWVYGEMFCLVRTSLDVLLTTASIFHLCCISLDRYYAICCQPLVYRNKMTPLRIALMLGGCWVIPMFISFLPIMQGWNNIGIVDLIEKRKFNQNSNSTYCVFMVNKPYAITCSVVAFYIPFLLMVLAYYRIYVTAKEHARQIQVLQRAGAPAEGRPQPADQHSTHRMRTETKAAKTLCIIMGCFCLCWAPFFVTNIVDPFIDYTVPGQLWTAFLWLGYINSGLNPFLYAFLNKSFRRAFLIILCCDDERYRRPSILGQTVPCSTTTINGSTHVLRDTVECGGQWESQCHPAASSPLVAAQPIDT
rat Opioid Receptor, Non-selective Sodium (Na+) Binding, Oprm1 (gene 25601), sequence (P33535 whole entry, looked up): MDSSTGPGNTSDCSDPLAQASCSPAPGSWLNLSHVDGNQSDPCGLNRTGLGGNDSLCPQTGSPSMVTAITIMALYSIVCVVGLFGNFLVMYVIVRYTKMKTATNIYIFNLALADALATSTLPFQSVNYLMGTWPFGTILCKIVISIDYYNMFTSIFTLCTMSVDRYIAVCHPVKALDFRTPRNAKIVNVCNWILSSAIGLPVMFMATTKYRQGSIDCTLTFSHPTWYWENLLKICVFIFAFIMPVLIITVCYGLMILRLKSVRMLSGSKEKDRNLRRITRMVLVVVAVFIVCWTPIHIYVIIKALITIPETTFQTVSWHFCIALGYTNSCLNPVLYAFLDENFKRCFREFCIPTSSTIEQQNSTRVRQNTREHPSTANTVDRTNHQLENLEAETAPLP
rat Adrenergic Receptor, Alpha 2 (Adra2), Non-selective Binding, Adra2a (gene 25083), sequence (P22909 whole entry, looked up): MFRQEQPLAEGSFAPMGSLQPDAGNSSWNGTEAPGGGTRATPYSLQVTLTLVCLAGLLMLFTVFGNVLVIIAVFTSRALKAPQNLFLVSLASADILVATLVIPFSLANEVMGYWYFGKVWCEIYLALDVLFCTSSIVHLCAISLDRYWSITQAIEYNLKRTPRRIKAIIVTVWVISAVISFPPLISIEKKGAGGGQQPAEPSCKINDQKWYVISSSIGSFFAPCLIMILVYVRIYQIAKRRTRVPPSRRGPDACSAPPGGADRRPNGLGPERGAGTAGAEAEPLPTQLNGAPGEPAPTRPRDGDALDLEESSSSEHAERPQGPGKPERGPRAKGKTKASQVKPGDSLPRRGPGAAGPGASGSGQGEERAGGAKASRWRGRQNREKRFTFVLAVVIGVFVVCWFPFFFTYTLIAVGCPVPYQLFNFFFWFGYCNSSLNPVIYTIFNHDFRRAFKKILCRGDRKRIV
rat Neurokinin-3 Receptor (NK3), Tacr3 (gene 24808), sequence (P16177 whole entry, looked up): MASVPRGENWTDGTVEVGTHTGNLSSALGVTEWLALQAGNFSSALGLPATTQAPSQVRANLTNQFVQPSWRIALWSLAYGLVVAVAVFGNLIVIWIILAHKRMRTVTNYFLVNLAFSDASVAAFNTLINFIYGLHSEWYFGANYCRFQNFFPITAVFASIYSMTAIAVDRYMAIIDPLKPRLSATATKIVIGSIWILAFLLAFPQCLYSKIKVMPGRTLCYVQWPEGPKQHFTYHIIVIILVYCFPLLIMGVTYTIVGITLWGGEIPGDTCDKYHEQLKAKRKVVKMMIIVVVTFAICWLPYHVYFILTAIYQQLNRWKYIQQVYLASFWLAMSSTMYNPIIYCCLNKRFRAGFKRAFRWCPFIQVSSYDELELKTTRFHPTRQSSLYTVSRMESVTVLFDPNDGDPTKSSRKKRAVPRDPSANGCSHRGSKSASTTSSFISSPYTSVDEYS
rat Gamma-Aminobutyric Acid Type B Receptor (GABBR), Gabbr1 (gene 81657), sequence (Q9Z0U4 whole entry, looked up): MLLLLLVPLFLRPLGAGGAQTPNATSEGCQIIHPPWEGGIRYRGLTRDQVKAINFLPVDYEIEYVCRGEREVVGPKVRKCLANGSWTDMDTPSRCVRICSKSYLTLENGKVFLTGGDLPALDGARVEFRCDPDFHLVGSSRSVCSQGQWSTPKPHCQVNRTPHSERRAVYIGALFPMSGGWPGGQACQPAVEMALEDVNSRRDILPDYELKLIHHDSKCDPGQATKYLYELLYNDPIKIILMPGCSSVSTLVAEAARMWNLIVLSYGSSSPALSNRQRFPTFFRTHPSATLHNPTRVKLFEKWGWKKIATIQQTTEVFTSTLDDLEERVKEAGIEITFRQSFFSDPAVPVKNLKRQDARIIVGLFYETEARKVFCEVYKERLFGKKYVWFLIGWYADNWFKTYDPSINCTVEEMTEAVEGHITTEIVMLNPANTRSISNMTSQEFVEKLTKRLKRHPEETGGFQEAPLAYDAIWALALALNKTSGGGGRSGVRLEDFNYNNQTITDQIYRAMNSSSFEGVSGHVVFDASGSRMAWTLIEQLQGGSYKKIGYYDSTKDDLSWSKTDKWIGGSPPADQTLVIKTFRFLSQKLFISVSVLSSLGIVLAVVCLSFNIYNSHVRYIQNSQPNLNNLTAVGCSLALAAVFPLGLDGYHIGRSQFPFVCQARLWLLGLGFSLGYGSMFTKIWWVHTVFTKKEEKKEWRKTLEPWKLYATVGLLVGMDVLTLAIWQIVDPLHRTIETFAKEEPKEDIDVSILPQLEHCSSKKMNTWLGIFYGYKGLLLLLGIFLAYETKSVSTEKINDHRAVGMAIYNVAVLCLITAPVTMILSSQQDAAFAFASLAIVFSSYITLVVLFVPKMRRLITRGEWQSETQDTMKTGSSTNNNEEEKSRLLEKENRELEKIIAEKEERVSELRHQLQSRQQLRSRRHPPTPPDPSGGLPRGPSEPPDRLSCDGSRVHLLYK

Usually AC50 stands for the concentration giving half of the maximal activity seen. For `Cn1c(=O)cc(Oc2ccc(F)cc2F)c2cnc(NCC(C)(C)O)nc21`, the concentration at half-maximal activity (AC50) in [1] is 11.3 µM (active).
`COc1cccc(-c2ccc(/C=C\CN3CCCCCC3)cc2Cl)c1`: the half-maximal activity concentration (AC50) in test [2] was 11.8 µM (active); in test [3], 12.3 µM (active); in test [4] it was 12.1 µM (active); in test [6] it was 18.7 µM (active); in test [7], 2.99 µM (active); in test [8], 10.1 µM (active). Further, the AC50 was 4.39 µM (active) in [9] and 15.2 µM (active) in test [10]. The result in [5] and in test [11] was inactive.
Regarding `Nc1ccc(Nc2ccccc2)cc1`, the concentration at half-maximal activity (AC50) in test [4] is 31.6 µM (active); in test [6], 40.6 µM (active); in [7], 25 µM (active); in test [8], 16.9 µM (active).
As to `Cn1cnc([N+](=O)[O-])c1Sc1ncnc2nc[nH]c12`, the compound was classed as inactive in test [6].
With `CN(C)c1ccc(N=NS(=O)(=O)O)cc1`, the concentration at half-maximal activity (AC50) in [8] was 14.6 µM (active). Moreover, the compound was classed as inactive in test [12].
As to `CC[C@H]1CC[C@H](NCc2cc3c(cc2OC)[C@H]2C[C@H]2C(=O)N3C)[C@H](c2ccccc2)N1`, the half-maximal activity concentration (AC50) is 5.7 µM (active) in [3]; 14.2 µM (active) in [4]; 17.2 µM (active) in test [6]; 13.3 µM (active) in test [7]; 15 µM (active) in [8]; 12.3 µM (active) in [9]. Besides, the AC50 in test [10] was 2.83 µM (active). For the same compound, in test [13], the result was inactive.
Take `CCn1nc(Cc2ccccc2)cc1C1CCN(C[C@H]2C[C@H](N(C)[C@@H](C(=O)O)C(C)C)C[C@@H]2c2cccc(F)c2)CC1`: the AC50 in test [3] is 8.81 µM (active); in [4], 25 µM (active); in [10], 7.28 µM (active). Moreover, the result in [14] was inactive.
As to `CCC(C)(C)C(=O)O[C@H]1C[C@@H](C)C=C2C=C[C@H](C)[C@H](CC[C@@H]3C[C@@H](O)CC(=O)O3)[C@H]21`, the call in [3] and in test [7] was inactive.
With `O=C(CCCCCCCCc1cccnc1)N1CCC(C=C(c2ccccc2)c2ccccc2)CC1`, the AC50 in test [3] was 24.7 µM (active).
For `CCN(C(=O)c1cc(C)cc(OC[C@H](C)Nc2ccncc2)c1)C(C)C`, the AC50 was 3.35 µM (active) in [4]; 7.54 µM (active) in [5]; 4.14 µM (active) in test [7]; 2.93 µM (active) in test [8]; 8.19 µM (active) in test [9].
For `Oc1ccc2c(c1)-c1ccccc1C2`, the AC50 in [2] is 4.27 µM (active); in test [4], 6.87 µM (active).
Regarding `CNCc1ccc(NC(=O)c2c[nH]c3c2C(=O)CCC3)cc1`, the outcome in [13] and in test [9] was inactive.
Take `O=C(O)CC(O)C(=O)O` (stereo not given): the call in [2], in test [3] and in test [15] was inactive.
Regarding `CCOC(=O)CC(CC(=O)OCC)(OC(C)=O)C(=O)OCC`, the result in test [12] was inactive.
`CC(=O)OCCC(C)C`: the result in test [7] was inactive.
For the compound `O=C(O)CCN(C1(C(=O)NO)CCCC1)S(=O)(=O)c1ccc(Oc2ccc(F)cc2)cc1`, the outcome in test [9] and in [11] was inactive.
Turning to `COCCOc1cc2cc(C(=O)NC3CCN(C(C)C)CC3)n(CC(=O)Nc3ccc(Cl)cn3)c2cn1`, in test [16], the compound was classed as inactive. Besides, the AC50 in test [5] is 14.7 µM (active); in test [6] it was 15.3 µM (active); in test [7] it was 10.1 µM (active); in test [8], 12.6 µM (active).
`CCCCCCCCCCCCCCCO`: the compound was called inactive in [6] and in [10].
With `CC1(C)C(=O)N(Br)C(=O)N1Br`, in test [15], the half-maximal activity concentration (AC50) was 17.1 µM (active).
Take `CCOC(=O)COc1ccc2c(c1)CC(NCC(O)c1cccc(Cl)c1)CC2` (stereo not given): the values for the half-maximal activity concentration (AC50) in test [2], in test [3] and in [9] were 13.2 µM (active), 5.18 µM (active) and 11.2 µM (active), respectively. The call in test [15] was inactive.
For `CCOC(=O)c1ccc(C2CCC(NC[C@H](O)COc3ccc(O)c(NS(C)(=O)=O)c3)CC2)cc1` (stereo not given in full), the AC50 in test [2] is 19.5 µM (active); in test [4], 2.57 µM (active); in [5] it was 11.5 µM (active); in [14], 8.67 µM (active); in [8] it was 23.4 µM (active); in test [9], 23.4 µM (active). The outcome in test [3] and in [10] was inactive.
For `CC(C)=CCCC(C)CCO` (stereo not given), the compound was called inactive in test [3].
